Compound activity as filed in PubChem BioAssay.
Most compounds without a hit are left out; they make up all but 11% or so of the library.
Pf growth 96h – P. falciparum growth inhibition at 96 hour, primary screen for plastid delayed-death inhibitors; 320,000 tested, 6.9% active; AID 504834; P. falciparum luciferase reporter growth, 96 h; Potency, µM (series often up to 28.7 µM), hits mostly inhibitors
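Infected RBCs, 2% Hct / 0.05% parasitemia final; luciferase-reporter P. falciparum; cpd 96 h, 37 C, 5% CO2; luciferase detection reagent; luminescence.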
AmpC inh no detg – blocks E. coli AmpC beta-lactamase in detergent-free assay | Potency, µM (series often up to 57.1 µM), most hits filed as inhibitors | P00811 | AmpC nitrocefin hydrolysis, absorbance 480 nm, 0.0001% Triton | 330,000 tested, 0.52% active; further: nearly all actives have a fitted effect of over 20% in size
Target sequence (P00811 whole entry, looked up): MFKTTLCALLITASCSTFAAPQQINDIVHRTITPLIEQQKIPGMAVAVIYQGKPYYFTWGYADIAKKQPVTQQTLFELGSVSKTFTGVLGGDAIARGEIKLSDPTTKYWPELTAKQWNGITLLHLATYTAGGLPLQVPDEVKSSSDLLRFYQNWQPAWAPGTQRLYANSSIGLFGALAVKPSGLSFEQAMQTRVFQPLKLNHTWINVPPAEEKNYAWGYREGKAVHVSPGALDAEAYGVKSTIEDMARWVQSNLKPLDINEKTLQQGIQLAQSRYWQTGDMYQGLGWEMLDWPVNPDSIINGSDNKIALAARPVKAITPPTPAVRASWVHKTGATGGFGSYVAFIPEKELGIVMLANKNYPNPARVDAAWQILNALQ
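AmpC (5.3 nM in the dispensed reagent) in 20 mM phosphate pH 7.0 with 0.01% (detergent screen) or 0.0001% Triton X-100 was preincubated with compounds for 15 min at room temperature. Nitrocefin was then added from an 800 uM solution, and hydrolysis was followed at 480 nm.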
AMA1 RON2 block – disrupts binding of P. falciparum AMA1 to RON2; AlphaScreen AMA1-biotinylated RON2 peptide binding; Potency, µM (doses to about 58.2 µM), actives largely listed as inhibitors; 360,000 tested, 0.2% active; AID 720542; further: nearly all actives have a fitted effect of over 45% in size
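AMA1 (3D7) with his tag at 25 nM final met compounds first, then biotinylated RON2 peptide at 25 nM; detection used donor plus acceptor beads, 10 µg/mL apiece, read by AlphaScreen after 30 min at room temperature.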
AmpC detergent – blocks E. coli AmpC beta-lactamase in detergent assay. AmpC hydrolysis of nitrocefin, absorbance 480 nm, 0.01% Triton. Potency, µM (titrated, usually from 114 µM), most hits filed as inhibitors. P00811. 370,000 tested, 0.041% active. AID 485294; further: nearly all actives have a fitted effect of over 25% in size
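AmpC (5.3 nM in the dispensed reagent) in 20 mM phosphate pH 7.0 with 0.01% (detergent screen) or 0.0001% Triton X-100 was preincubated with compounds for 15 min at room temperature. Nitrocefin was then added from an 800 uM solution, and hydrolysis was followed at 480 nm.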
HCV inhibitor – inhibitors of hepatitis C virus infection | Huh7.5.1 HCVcc-Cre infection, luciferase reporter, 44 h | Potency, µM (series often up to 41.8 µM), usual class: inhibitors | 340,000 tested, 3.4% active
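A cell-based infection assay in which seeded cells (1,000 per well) receive test compound after 4 h, are inoculated with HCVcc-Cre at approximately 0.5 moi, and are incubated 44 h before luminescence detection.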
Pf growth 48h – P. falciparum growth inhibition at 48 hours (one generation); P. falciparum luciferase growth in erythrocytes, 48 h; Potency, µM (top dose mostly 28.7 µM), usual class: inhibitors; 310,000 tested, 5.9% active
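Firefly luciferase activity from engineered P. falciparum reports growth; inhibitors lower the luminescent signal. Cultures contained 2% hematocrit erythrocytes at 0.1% final parasitemia.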
Numbers stand for hits; - = inactive; ? = inconclusive; . = not tested or not shown. The call rests on the fitted dose curve; in most records, active means well fitted curve in the direction sought with a large enough effect; inconclusive means small, poorly fitted or top-dose-only effect, or another doubt; inactive means no such curve, though single readings can be large; an effect the other way counts as inactive or inconclusive.

SMILES	Pf growth 96h	AmpC inh no detg	AMA1 RON2 block	AmpC detergent	HCV inhibitor	Pf growth 48h
O=C(O)CC/C(=N\Nc1ccc(S(=O)(=O)N2CCOCC2)cc1[N+](=O)[O-])c1cccs1	12µM	-	-	-	-	6.6µM
O=C(Cn1c(=O)n2ncnc2c2c3c(sc21)CCCC3)c1ccccc1	.	-	-	-	?	11.7µM
N#CCC(=N)N1CCN(c2ccccc2Cl)CC1	-	0.316µM	-	-	-	-
CN1CCN(C2=C(NS(=O)(=O)c3ccccc3)C(=O)c3ccccc3C2=O)CC1	?	-	-	-	-	4.15µM
Cc1cc(C)nc(N/N=C/c2ccccc2OCc2ccc(Br)cc2)n1	?	18µM	-	-	-	?
COc1ccc(OC)c(C(=O)N/N=C/c2ccccn2)c1	-	-	-	-	-	-
CC(C)CCN(C(=O)c1ccncc1)c1c(N)n(Cc2ccccc2)c(=O)[nH]c1=O	-	-	-	?	-	?
O=C(Nc1cccc(NC(=O)c2cccs2)c1)c1ccc2c(c1)OCO2	-	10µM	-	?	?	-
Cc1cc(C)c(NC(=O)CN2C(=O)C3(SCC(=O)N3c3ccc(F)cc3)c3ccccc32)c(C)c1 (stereo not drawn)	.	.	.	-	.	.
CN(C)CCn1c2c(c(SCC(=O)Nc3ccc4c(c3)OCCO4)nc1=O)CCC2	-	-	-	-	-	-
Nc1nc2n(n1)C1(CCCCC1)C1=C(CCCC1)N2	10µM	-	.	-	.	-
CCn1c(CN2CCCCC2)nc2cc(NC(=O)COc3ccccc3C(C)(C)C)ccc21	.	.	.	-	.	.
CCN(CC)C(=O)c1sc2c(c1C)c(=O)n(-c1ccc(Cl)c(Cl)c1)c(=O)n2Cc1ccccc1C#N	.	.	.	-	.	.
Cc1sc2nc(SCc3ccccc3)n(Cc3ccco3)c(=O)c2c1C	-	-	-	-	-	-
CCO[C@@H]1OC(C(=O)N2CCN(Cc3ccc4c(c3)OCO4)CC2)=C[C@H](C2CC2)[C@H]1CCCO	3.29µM	-	-	-	-	?
CCCOc1cccc(C2c3c(oc4ccc(F)cc4c3=O)C(=O)N2Cc2ccc3c(c2)OCO3)c1 (stereo not drawn)	.	.	.	-	.	.
CCOc1ccccc1CNC(=O)c1ccc2nc(CCc3ccccc3)oc2c1	.	.	.	-	.	.
Cn1c(NC(=O)C[n+]2cc(-c3ccc(Cl)cc3)n3c2CCC3)cc(=O)n(C)c1=O	0.329µM	-	-	-	-	4.15µM
C[N+]12CCCCC1C(COC(=O)c1ccc3c(c1)OCO3)CCC2 (stereo not drawn)	.	-	-	-	-	9.3µM
Cc1ccc2nc3c(cc(C#N)c(=O)n3-c3nnc(SCc4ccccc4Cl)s3)c(=O)n2c1	.	.	.	-	.	.
O=C(NCCc1ccccc1)C(=O)NCC(c1ccc2c(c1)OCO2)N1CCOCC1 (stereo not drawn)	.	.	.	-	.	.
COc1ccc(-c2cc(C(F)(F)F)c3c(N)c(C(=O)NCCSC)sc3n2)cc1	?	-	-	-	-	-
Cc1nc(N2CCN(C)CC2)c2c(C)c(C(=O)Nc3ccc(C)c(F)c3)sc2n1	?	-	-	-	8.9µM	.
COc1cc(OC)c(NC(=O)CCCn2nc(C)c3sc4ccccc4c3c2=O)cc1Cl	.	.	.	-	.	.
Fc1ccc(CSc2nc3ncc(Br)cc3[nH]2)cc1	9.28µM	-	-	-	-	.
SMILES	Pf growth 96h	AmpC inh no detg	AMA1 RON2 block	AmpC detergent	HCV inhibitor	Pf growth 48h
COc1ccc2c(c1)CCc1c(C(=O)N3CC4(C)CC3CC(C)(C)C4)noc1-2 (stereo not drawn)	?	-	-	?	?	15µM
COc1ccc(S(=O)(=O)N2CCCC2CNC(=O)C(=O)NCc2ccc(C)cc2)cc1 (stereo not drawn)	?	-	-	-	-	?
COc1ccc(-n2cc(-c3ccc(OC(F)F)cc3)[n+]3c2CCCCC3)cc1	?	-	-	-	-	1.65µM
CN1CCN(c2ccccc2NC(=O)c2ccc(N3CCOCC3)c([N+](=O)[O-])c2)CC1	-	-	-	-	-	?
O=C(Nc1cccc(-c2csc(Nc3cccc(C(F)(F)F)c3)n2)c1)c1ccccc1	?	2µM	-	-	?	12µM
Cc1c(Cl)cccc1NC(=O)c1ccc2c(c1)CCCN2S(C)(=O)=O	.	.	.	-	.	.
CCC(CC)C(=O)Nc1c(C(=O)N2CCN(c3ccccc3)CC2)oc2ccccc12	-	-	-	-	-	10.4µM
CCOC(=O)c1cc2c(nc1NC(=S)Nc1ccccc1)CC(C)(C)OC2	10.4µM	-	-	-	-	-
COc1cccc(CNCC(O)(c2ccc(Cl)cc2)c2ccc(Cl)cc2)c1	1.31µM	-	-	-	-	6.57µM
CCN(CC)S(=O)(=O)c1ccc(OC)c(NC(=O)C(C)Oc2ccc3c(C)cc(=O)oc3c2)c1 (stereo not drawn)	9.3µM	-	-	-	?	1.9µM
CCc1ccc(-n2c(Cc3ccccc3)nnc2SCc2nc(-c3cccs3)no2)cc1	.	.	.	-	.	.
FC(F)(F)c1ccc(CN2C[C@@H]3C(c4ccc(C(F)(F)F)cc4)C4(c5cccnc5)CC3(C4)[C@H]2c2ccccc2)cc1 (stereo partly drawn)	2.08µM	-	-	-	-	2.08µM
COc1ccc(S(=O)(=O)NC(CC(=O)NC2CCCC2)c2ccco2)cc1 (stereo not drawn)	?	-	-	-	-	-
Cn1cc([C@@H]2C[C@H]3CN(C4CCCC4)C(=O)[C@]34CCCN24)c(-c2ccccc2)n1	-	-	-	-	-	5.22µM
O=C(O)C1CCN(C(=O)c2ccccc2Cl)CC1	.	-	-	-	-	-
COCCn1c(-c2ccccc2)cnc1SCC(=O)Nc1cccc2ccccc12	13.1µM	-	?	?	-	-
Cc1cc(N2CCN(c3ccccc3)CC2)nc2ccccc12	-	-	-	-	?	-
Nc1ccc2nc(-c3ccccc3)c(-c3ccccc3)nc2c1	?	-	-	-	-	-
Cc1cc(C)n(CC(=O)N/N=C/c2ccc3c(c2)OCO3)n1	3.7µM	-	-	-	-	-
CC(C)N1CC(O)=C(c2nc3ccccc3[nH]2)C1=N	-	-	-	?	-	-
COc1ccc(OC)c(CNC(=O)NCc2noc3ccc(C)cc23)c1	.	.	.	-	.	.
CC(C)(C)OC(=O)C1C(=O)CC(C)(O)C(C(=O)OC(C)(C)C)C1c1cccnc1 (stereo not drawn)	?	-	-	-	-	.
